Compound activity as filed in PubChem.
Anthrax LT inh: blocks cellular internalization of anthrax lethal toxin; Cells, anthrax lethal toxin internalization, FRET ratio (460/530); Potency, µM (highest dose often 40 µM), hits mostly inhibitors; actives 0.67% (n = 70,000); note: nearly all actives have a fitted effect of over 50% in size
AmpC inh no det: AmpC beta-lactamase inhibition, detergent-free assay; P00811; AmpC nitrocefin hydrolysis, absorbance 480 nm, no detergent; Potency, µM (doses to about 28.7 µM); actives 1.8% (n = 71,000)
Target sequence (P00811 whole entry, looked up): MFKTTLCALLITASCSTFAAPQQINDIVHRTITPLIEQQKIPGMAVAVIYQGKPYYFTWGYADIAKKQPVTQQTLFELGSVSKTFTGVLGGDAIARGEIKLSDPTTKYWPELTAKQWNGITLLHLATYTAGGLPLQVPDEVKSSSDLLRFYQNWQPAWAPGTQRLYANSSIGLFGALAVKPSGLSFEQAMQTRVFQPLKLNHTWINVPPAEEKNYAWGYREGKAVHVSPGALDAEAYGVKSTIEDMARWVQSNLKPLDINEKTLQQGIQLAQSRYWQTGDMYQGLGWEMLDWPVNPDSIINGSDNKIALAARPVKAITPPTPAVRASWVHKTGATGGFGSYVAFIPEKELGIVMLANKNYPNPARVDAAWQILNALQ
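AmpC, 20 mM phosphate pH 7.0; 15 min cpd preinc, RT; start with nitrocefin (800 uM stock); A480 kinetic read, 20 s intervals, 4 min. No-enzyme wells = negative control.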
AmpC inh det: inhibitors of E. coli AmpC beta-lactamase with detergent | P00811 | purified AmpC, nitrocefin hydrolysis with detergent | Potency, µM (doses to about 28.7 µM) | actives 0.09% (n = 71,000) | AID 584; active = well fitted curve in the direction sought with a large enough effect; inconclusive = small, poorly fitted or top-dose-only effect
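E. coli AmpC (5.3 nM) in 20 mM phosphate pH 7.0 with 0.01% Triton X-100, preincubated 15 min RT with compound; nitrocefin (2 uL of 800 uM stock) hydrolysis followed by 480 nm absorbance every 20 s over 4 min.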
SmPrx2 inh: blocks S. mansoni peroxiredoxin 2 enzymatic activity | S. mansoni Prx2 activity coupled to TGR/GSH (TGR is thioredoxin glutathione reductase), NADPH fluorescence loss, qHTS | Potency, µM | actives 0.07% (n = 65,000)
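Coupled assay in which S. mansoni TGR passes NADPH reducing equivalents via glutathione to Prx2, which reduces H2O2. Compounds were preincubated 15 min at room temperature with 25 nM TGR/50 nM Prx2 mix. Kinetic NADPH fluorescence loss (ex 365/em 450 nm) was monitored.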
Of the large screens only hits and unclear results are named; the others gave an inactive call; [ ] = dose if it differs, or a comment. Sampled rows, rich in hits. Any-hit rate of the full collection: about 2.6%. Unless noted, calls come from the whole dose curve.

CCCCN(CC)CCCNC(=O)c1cc2c(=O)n(C)c3ccccc3c2n1C	Anthrax LT inh 4µM
N#CCSc1nc2ccccc2c(=O)n1CCC(=O)NCCc1ccccc1	AmpC inh no det 16µM[single pt active]
Cc1csc(Sc2nc3c(c(=O)[nH]c(=O)n3C)n2CCCc2ccccc2)n1	AmpC inh no det 16µM[single pt active]
N#CCCn1c(=O)c(-c2ccc(F)cc2)nc2cnc(N3CCOCC3)nc21	Anthrax LT inh inconclusive
COC(=O)c1ccccc1NC1c2ccccc2C(=O)N1c1cccnc1 (centres undefined)	AmpC inh no det 4µM[single pt active]
CC(C)CN(CCNC(=O)CC1Oc2ccccc2NC1=O)CC(C)C (centres undefined)	AmpC inh no det 4µM[single pt active]
N#CCCN(CC#Cc1ccccc1)OCc1ccccc1	none (no result: AmpC inh no det, AmpC inh det, SmPrx2 inh)
CC(=O)O[C@H]1CC[C@@]2(C)C(=CC[C@@H]3[C@@H]4CC[C@H](c5cc(C(F)(F)F)n(C(C)=O)n5)[C@]4(C)CC[C@@H]32)C1	none
Cc1ccccc1-c1ccc2ncnc(N(C)Cc3ccco3)c2c1	Anthrax LT inh inconclusive
Cn1nc(-c2ccc(Cl)cc2)c2cc(C(=O)NCCN3CCOCC3)sc21	Anthrax LT inh inconclusive
CN(Cc1ccco1)c1ncnc2ccc(-c3ccccc3C#N)cc12	Anthrax LT inh inconclusive
CCOCCCNC(=O)c1cc2c(-c3ccc(Cl)cc3)nn(C)c2s1	none
COc1cccc(-c2ccc3ncnc(N(C)C)c3c2)c1	Anthrax LT inh inconclusive, AmpC inh no det 6.3µM, AmpC inh det 10µM
Cc1ccccc1N1C(=O)c2sc3nc4c(c(=O)n3c2C1=O)CCC4	Anthrax LT inh 12.6µM (no result: SmPrx2 inh)
CCOC(=O)c1cc(-c2ccccc2)n(CC(=O)O)c1C	none
Cc1cc(Cl)ccc1OCC(=O)Nc1ccccc1N1CCOCC1	Anthrax LT inh 16µM
COc1cc(C2CC(=O)N3CN(Cc4ccco4)CSC3=C2C#N)ccc1OCc1ccccc1 (centres undefined)	Anthrax LT inh inconclusive, AmpC inh no det 3.98µM[single pt active]
CCN(CC)CCNC(=O)c1cc2c(-c3ccc(Cl)cc3)nn(C)c2s1	Anthrax LT inh 10µM, AmpC inh no det 4µM[single pt active]
Cc1cccc(NC(=O)CN2C(=O)COc3ccc(Cl)cc32)c1	Anthrax LT inh inconclusive
CCOc1ccc(NC(=O)CN2C(=O)COc3ccc(Cl)cc32)cc1	Anthrax LT inh inconclusive, AmpC inh no det 4µM[single pt active]
Cn1c(C(=O)Nc2ccc3c(c2)OCO3)cc2c(=O)n(C)c3ccccc3c21	Anthrax LT inh inconclusive, AmpC inh no det 4µM[single pt active]
CN(CCc1ccc(Cl)c(Cl)c1)CCN1CCCCCC1	Anthrax LT inh inconclusive
CCCn1c(C)nc2c(NCc3ccccc3)nc(C)nc21	none (no result: SmPrx2 inh)
CC(C)C[C@@H](CC(=O)N[C@@H](CCCN)CC(=O)N[C@@H]1CCNC[C@H]1C(=O)N[C@H](CC(=O)N[C@@H](CCC(=O)O)CC(=O)O)CC(C)C)NC(=O)[C@@H]1CCCC[C@H]1N	none
O=C(NCCc1c[nH]c2ccccc12)c1c(Cl)nc2sccn12	AmpC inh no det 12.6µM
CCc1cccc(NC2c3ccccc3C(=O)N2c2ccc(C)cn2)c1 (centres undefined)	Anthrax LT inh inconclusive
CN(C)c1ncc2nc(-c3cccc(C#N)c3)c(=O)n(C)c2n1	Anthrax LT inh inconclusive
CC1(C(=O)NC2CCCCC2)CCC(=O)N1Cc1cccs1 (centres undefined)	AmpC inh no det 4µM[single pt active]
COc1ccc(-c2cc(C(=O)NCc3ccccc3)no2)cc1OC	AmpC inh no det 0.4µM, AmpC inh det inconclusive, SmPrx2 inh inconclusive
CCOc1ccc(C(=O)Nc2cc(C)on2)cc1	none (no result: SmPrx2 inh)
CCOC(=O)Nc1ccc2c(c1)N(C(=O)OCCN(C)C)c1ccccc1CC2	AmpC inh no det 3.98µM[single pt active]
COCCn1c(=O)c(-c2ccc(Cl)cc2)nc2cnc(OC)nc21	none
O=C(Nc1nc(-c2ccc(S(=O)(=O)N3CCCC3)cc2)cs1)c1cccs1	none
O=C(O)CNc1ccc(C(=O)O)cc1	none
CCOC(=O)c1ccc(NC(=O)C2CCN(S(=O)(=O)CC)CC2)cc1	none
COc1cccc(-c2ccc3ncnc(NCc4ccccc4OC)c3c2)c1	Anthrax LT inh 4µM, AmpC inh no det 1.3µM, AmpC inh det 13µM
N#CC(C#N)=NNc1ccc2cn[nH]c2c1	none (no result: SmPrx2 inh)
CCC(=O)Oc1ccc2c(C)cc(=O)oc2c1C	Anthrax LT inh inconclusive, SmPrx2 inh inconclusive
CCCCC/C=C\C/C=C\C/C=C\C/C=C\CCCC(=O)NCC(=O)O	none
O=C(N/N=C\c1ccccc1O)c1ccccc1O	Anthrax LT inh inconclusive, AmpC inh no det 15.8µM
CC(C)CCNC(=O)Cn1c(NCCC(C)C)nc2c1c(=O)n(C)c(=O)n2C	AmpC inh no det 2.5µM[single pt active]
Cc1cc(C)nc(SCC(=O)c2ccc(O)cc2O)n1	AmpC inh no det 4µM[single pt active]
CC(C)Oc1ccc(NC(N)=O)cc1	Anthrax LT inh inconclusive
